Laboratory results from the supplement of paper PMC12282887.
± gives the standard deviation of the averaged measurements.

Experiments:
Assay in all cases: promoter activity interaction Z-score (Lux/OD deviation from empty-vector control); higher = stronger promoter induction by the compound
[1] = tested on: E. coli BW25113 acrABp lux reporter
Summary of the method: (§1)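 E. coli BW25113 (wild type or marA, soxS or rob deletion) carrying low-copy luxCDABE promoter reporters grew in 40 µl LB Lennox in 384-well plates at 37°C. Each compound was tested at four 1:2 dilutions in biological duplicates. OD600 and luminescence were read every 30 min for 12 h. Areas were taken over 0–8 h (wild type) or 1–9 h (mutants), and wells below 10% of median growth area were removed. The score is the Z-transformed residual of growth-normalised luminescence fitted against the empty-vector control.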

[2] = tested on: E. coli BW25113 micFp lux reporter
Summary of the method: as §1

[3] = tested on: E. coli BW25113 ompFp lux reporter
Summary of the method: as §1

[4] = tested on: E. coli BW25113 robp lux reporter
Summary of the method: as §1

[5] = tested on: E. coli BW25113 soxSp lux reporter
Summary of the method: as §1

[6] = tested on: E. coli BW25113 tolCp lux reporter
Summary of the method: as §1

[7] = 0.29 µg/ml, genetic background: wild type
[8] = 0.29 µg/ml, genetic background: ΔmarA
[9] = 0.29 µg/ml, genetic background: Δrob
[10] = 0.29 µg/ml, genetic background: ΔsoxS
[11] = 0.58 µg/ml, genetic background: wild type
[12] = 0.58 µg/ml, genetic background: ΔmarA
[13] = 0.58 µg/ml, genetic background: Δrob
[14] = 0.58 µg/ml, genetic background: ΔsoxS
[15] = 1.2 µg/ml, genetic background: wild type
[16] = 1.2 µg/ml, genetic background: ΔmarA
[17] = 1.2 µg/ml, genetic background: Δrob
[18] = 1.2 µg/ml, genetic background: ΔsoxS
[19] = 2.3 µg/ml, genetic background: wild type
[20] = 2.3 µg/ml, genetic background: ΔmarA
[21] = 2.3 µg/ml, genetic background: Δrob
[22] = 2.3 µg/ml, genetic background: ΔsoxS

COc1cccc2c1C(=O)c1c(O)c3c(c(O)c1C2=O)C[C@@](O)(C(=O)CO)C[C@@H]3O[C@H]1C[C@H](N)[C@H](O)[C@H](C)O1 [Doxorubicin]
promoter activity interaction Z-score [1, 7]: 0.264 ± 0.31 | promoter activity interaction Z-score [1, 8]: -0.773 ± 0.32 | promoter activity interaction Z-score [1, 9]: -0.101 ± 0.29 | promoter activity interaction Z-score [1, 10]: -0.227 ± 0.054 | promoter activity interaction Z-score [1, 11]: -0.00519 ± 0.22 | promoter activity interaction Z-score [1, 12]: -0.484 ± 0.49 | promoter activity interaction Z-score [1, 13]: 0.115 ± 0.14 | promoter activity interaction Z-score [1, 14]: 0.371 ± 0.49 | promoter activity interaction Z-score [1, 15]: 0.261 ± 0.022 | promoter activity interaction Z-score [1, 16]: -0.464 ± 0.4 | promoter activity interaction Z-score [1, 17]: -0.135 ± 0.15 | promoter activity interaction Z-score [1, 18]: 0.0497 ± 0.23 | promoter activity interaction Z-score [1, 19]: 0.546 ± 0.062 | promoter activity interaction Z-score [1, 20]: -0.437 ± 0.036 | promoter activity interaction Z-score [1, 21]: 6.35e-05 ± 0.4 | promoter activity interaction Z-score [1, 22]: 0.827 ± 0.68 | promoter activity interaction Z-score [2, 7]: 0.258 ± 0.51 | promoter activity interaction Z-score [2, 8]: 0.00982 ± 0.04 | promoter activity interaction Z-score [2, 9]: -0.233 ± 0.1 | promoter activity interaction Z-score [2, 10]: -0.236 ± 0.048 | promoter activity interaction Z-score [2, 11]: -0.041 ± 0.36 | promoter activity interaction Z-score [2, 12]: 0.043 ± 0.035 | promoter activity interaction Z-score [2, 13]: -0.0843 ± 0.009 | promoter activity interaction Z-score [2, 14]: 0.253 ± 0.04 | promoter activity interaction Z-score [2, 15]: -0.0305 ± 0.051 | promoter activity interaction Z-score [2, 16]: -0.0475 ± 0.075 | promoter activity interaction Z-score [2, 17]: -0.046 ± 0.01 | promoter activity interaction Z-score [2, 18]: -0.0734 ± 0.14 | promoter activity interaction Z-score [2, 19]: -0.114 ± 0.2 | promoter activity interaction Z-score [2, 20]: -0.105 ± 0.05 | promoter activity interaction Z-score [2, 21]: -0.179 ± 0.24 | promoter activity interaction Z-score [2, 22]: 0.5393 ± 0.002 | promoter activity interaction Z-score [3, 7]: 0.731 ± 0.14 | promoter activity interaction Z-score [3, 8]: 0.137 ± 0.52 | promoter activity interaction Z-score [3, 9]: 0.0129 ± 0.29 | promoter activity interaction Z-score [3, 10]: 0.416 ± 0.18 | promoter activity interaction Z-score [3, 11]: 0.4996 ± 0.0037 | promoter activity interaction Z-score [3, 12]: 0.465 ± 0.3 | promoter activity interaction Z-score [3, 13]: 0.853 ± 0.58 | promoter activity interaction Z-score [3, 14]: 0.476 ± 0.015 | promoter activity interaction Z-score [3, 15]: 0.149 ± 0.086 | promoter activity interaction Z-score [3, 16]: 0.206 ± 0.067 | promoter activity interaction Z-score [3, 17]: 0.0157 ± 0.25 | promoter activity interaction Z-score [3, 18]: 0.0237 ± 0.37 | promoter activity interaction Z-score [3, 19]: 0.745 ± 0.73 | promoter activity interaction Z-score [3, 20]: 0.961 ± 0.018 | promoter activity interaction Z-score [3, 21]: 0.674 ± 0.97 | promoter activity interaction Z-score [3, 22]: 1.34 ± 0.69 | promoter activity interaction Z-score [4, 7]: 1.18 ± 0.82 | promoter activity interaction Z-score [4, 8]: -0.24 ± 0.58 | promoter activity interaction Z-score [4, 9]: 0.206 ± 0.23 | promoter activity interaction Z-score [4, 10]: 0.239 ± 0.22 | promoter activity interaction Z-score [4, 11]: 0.596 ± 0.27 | promoter activity interaction Z-score [4, 12]: 0.16 ± 0.16 | promoter activity interaction Z-score [4, 13]: 0.385 ± 0.43 | promoter activity interaction Z-score [4, 14]: 0.541 ± 0.27 | promoter activity interaction Z-score [4, 15]: 0.714 ± 0.13 | promoter activity interaction Z-score [4, 16]: -0.447 ± 0.99 | promoter activity interaction Z-score [4, 17]: 0.329 ± 0.74 | promoter activity interaction Z-score [4, 18]: 0.0896 ± 0.043 | promoter activity interaction Z-score [4, 19]: 0.943 ± 0.18 | promoter activity interaction Z-score [4, 20]: 0.445 ± 0.36 | promoter activity interaction Z-score [4, 21]: -0.208 ± 0.44 | promoter activity interaction Z-score [4, 22]: 0.518 ± 0.087 | promoter activity interaction Z-score [5, 7]: 0.269 ± 0.063 | promoter activity interaction Z-score [5, 8]: 0.0336 ± 0.05 | promoter activity interaction Z-score [5, 9]: -0.322 ± 0.09 | promoter activity interaction Z-score [5, 10]: 0.15 ± 0.14 | promoter activity interaction Z-score [5, 11]: 0.223 ± 0.25 | promoter activity interaction Z-score [5, 12]: 0.0456 ± 0.13 | promoter activity interaction Z-score [5, 13]: 0.138 ± 0.19 | promoter activity interaction Z-score [5, 14]: 0.329 ± 0.29 | promoter activity interaction Z-score [5, 15]: 0.245 ± 0.26 | promoter activity interaction Z-score [5, 16]: -0.00668 ± 0.18 | promoter activity interaction Z-score [5, 17]: -0.0803 ± 0.088 | promoter activity interaction Z-score [5, 18]: -0.0415 ± 0.028 | promoter activity interaction Z-score [5, 19]: 0.426 ± 0.46 | promoter activity interaction Z-score [5, 20]: 0.0221 ± 0.059 | promoter activity interaction Z-score [5, 21]: -0.22 ± 0.18 | promoter activity interaction Z-score [5, 22]: 0.285 ± 0.86 | promoter activity interaction Z-score [6, 7]: 0.409 ± 0.23 | promoter activity interaction Z-score [6, 8]: 0.025 ± 0.4 | promoter activity interaction Z-score [6, 9]: -1.33 ± 0.07 | promoter activity interaction Z-score [6, 10]: -0.509 ± 0.71 | promoter activity interaction Z-score [6, 11]: 0.591 ± 0.37 | promoter activity interaction Z-score [6, 12]: 0.129 ± 0.57 | promoter activity interaction Z-score [6, 13]: -0.418 ± 0.28 | promoter activity interaction Z-score [6, 14]: 0.558 ± 0.63 | promoter activity interaction Z-score [6, 15]: 0.186 ± 1.3 | promoter activity interaction Z-score [6, 16]: -0.979 ± 0.47 | promoter activity interaction Z-score [6, 17]: -0.8316 ± 0.0065 | promoter activity interaction Z-score [6, 18]: -0.712 ± 0.47 | promoter activity interaction Z-score [6, 19]: -0.527 ± 0.035 | promoter activity interaction Z-score [6, 20]: -0.261 ± 0.0072 | promoter activity interaction Z-score [6, 21]: -1.42 ± 0.035 | promoter activity interaction Z-score [6, 22]: 0.704 ± 0.5
